# Assay results: PubChem BioAssay AID1159580 (chemical genetic matrix, 2015)
# Among all 5,500 compounds or so, about 2,000 (36%) were called active. Inconclusive results (about 18%) are left out. Some of the results follow. Values without a mark were called inactive. Rule as the data show it: active = normalized growth mostly below about 0.91 (no sharp cut-off); inconclusive = no clear call, values can overlap the other calls; inactive = mostly above about 0.92.
# Assay: chemical genetic growth profiling, strain panel (AID 1159580);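 also: tested at 20 µM; growth read once vehicle control cultures reached saturation at 30 °C; 1 = growth at the plate median or of vehicle wells; lower values mean less growth of the strain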
# Conditions: growth OD
# [1] = S. cerevisiae deletion strains, locus YAL013W, strain DEP1, stronger effect = lower value
# [2] = S. cerevisiae deletion strains, locus YBR229C, strain ROT2, stronger effect = lower value
# [3] = S. cerevisiae deletion strains, locus YCL061C, strain MRC1, stronger effect = lower value
# [4] = S. cerevisiae deletion strains, locus YDL101C, strain DUN1, stronger effect = lower value
# [5] = S. cerevisiae deletion strains, locus YDR150W, strain NUM1, stronger effect = lower value
# [6] = S. cerevisiae deletion strains, locus YEL061C, strain CIN8, stronger effect = lower value
# [7] = S. cerevisiae deletion strains, locus YGR078C, strain PAC10, stronger effect = lower value
# [8] = S. cerevisiae deletion strains, locus YHR030C, strain SLT2, stronger effect = lower value
# [9] = S. cerevisiae deletion strains, locus YHR087W, strain rtc3, stronger effect = lower value
# [10] = S. cerevisiae deletion strains, locus YJL187C, strain SWE1, stronger effect = lower value
# [11] = S. cerevisiae deletion strains, locus YJR043C, strain POL32, stronger effect = lower value
# [12] = S. cerevisiae deletion strains, locus YJR075W, strain HOC1, stronger effect = lower value
# [13] = S. cerevisiae deletion strains, locus YKL190W, strain CNB1, stronger effect = lower value
# [14] = S. cerevisiae deletion strains, locus YLR039C, strain RIC1, stronger effect = lower value
# [15] = S. cerevisiae deletion strains, locus YLR058C, strain SHM2 (second series), stronger effect = lower value
# [16] = S. cerevisiae deletion strains, locus YLR085C, strain ARP6, stronger effect = lower value
# [17] = S. cerevisiae deletion strains, locus YLR262C, strain YPT6, stronger effect = lower value
# [18] = S. cerevisiae deletion strains, locus YML094W, strain GIM5, stronger effect = lower value
# [19] = S. cerevisiae deletion strains, locus YMR219W, strain ESC1, stronger effect = lower value
# [20] = S. cerevisiae deletion strains, locus YMR263W, strain SAP30, stronger effect = lower value
# [21] = S. cerevisiae deletion strains, locus YNL153C, strain GIM3, stronger effect = lower value
# [22] = S. cerevisiae deletion strains, locus YNL298W, strain CLA4 (second series), stronger effect = lower value
# [23] = S. cerevisiae deletion strains, locus YNL322C, strain KRE1, stronger effect = lower value
# [24] = S. cerevisiae deletion strains, locus YNR030W, strain Alg12, stronger effect = lower value
# [25] = S. cerevisiae deletion strains, locus YOL006C, strain TOP1, stronger effect = lower value
# [26] = S. cerevisiae deletion strains, locus YPL055C, strain LGE1, stronger effect = lower value
# [27] = S. cerevisiae deletion strains, locus YPL241C, strain CIN2, stronger effect = lower value
# [28] = S. cerevisiae deletion strains, locus YPR135W, strain CTF4, stronger effect = lower value
# [29] = S. cerevisiae deletion strains, locus YDL134C, strain PPH21, stronger effect = lower value
# [30] = S. cerevisiae deletion strains, locus YGR229C, strain SMI1, stronger effect = lower value
structure (smiles),measurement,setting,value
O=C1OC2COC(=O)C2C=C1NC(=O)c1ccc(Cl)cc1 (centres undefined),normalized growth,[1],0.914 (active)
same,normalized growth,[2],0.372 (active)
same,normalized growth,[3],0.125 (active)
same,normalized growth,[4],0.154 (active)
same,normalized growth,[5],0.939
same,normalized growth,[6],0.882 (active)
same,normalized growth,[7],0.438 (active)
same,normalized growth,[8],0.38 (active)
same,normalized growth,[9],0.225 (active)
same,normalized growth,[10],0.381 (active)
same,normalized growth,[11],0.793 (active)
same,normalized growth,[12],0.0733 (active)
same,normalized growth,[13],0.913 (active)
same,normalized growth,[14],0.422 (active)
same,normalized growth,[15],0.506 (active)
same,normalized growth,[16],0.836
same,normalized growth,[17],0.436 (active)
same,normalized growth,[18],0.82 (active)
same,normalized growth,[19],0.143 (active)
same,normalized growth,[20],0.921
same,normalized growth,"S. cerevisiae deletion strains, locus YMR307W, strain GAS1, stronger effect = lower value",0.786
same,normalized growth,[21],0.329 (active)
same,normalized growth,[22],0.698 (active)
same,normalized growth,[23],0.967
same,normalized growth,[24],0.978
same,normalized growth,[25],0.72 (active)
same,normalized growth,[26],0.942
same,normalized growth,[27],0.975
same,normalized growth,[28],0.627 (active)
Clc1cc(Cl)c(Cl)c(-n2cccc2)c1Cl,normalized growth,[1],0.855 (active)
same,normalized growth,[2],0.914 (active)
same,normalized growth,[4],0.893 (active)
same,normalized growth,[29],0.826 (active)
same,normalized growth,[5],0.863
same,normalized growth,[6],0.763 (active)
same,normalized growth,[7],0.813 (active)
same,normalized growth,[30],0.752 (active)
same,normalized growth,[8],0.178 (active)
same,normalized growth,[9],0.8 (active)
same,normalized growth,[11],0.887 (active)
same,normalized growth,[12],0.707 (active)
same,normalized growth,[13],0.622 (active)
same,normalized growth,[14],0.304 (active)
same,normalized growth,[15],0.938
same,normalized growth,[16],0.41 (active)
same,normalized growth,[17],0.216 (active)
same,normalized growth,[18],0.691 (active)
same,normalized growth,[19],0.952
same,normalized growth,[20],0.916
same,normalized growth,[21],0.933
same,normalized growth,[22],0.641 (active)
same,normalized growth,[23],0.956
same,normalized growth,[24],0.631 (active)
same,normalized growth,[25],0.395 (active)
same,normalized growth,[26],0.785 (active)
same,normalized growth,[27],0.701 (active)
same,normalized growth,[28],0.543 (active)
CCCc1cc(Br)c(-n2cccc2)c(Br)c1,normalized growth,[1],0.998
same,normalized growth,[2],0.993
same,normalized growth,[4],1.01
same,normalized growth,[5],1.01
same,normalized growth,[6],1.02
same,normalized growth,[7],0.997
same,normalized growth,[8],1.08
same,normalized growth,[9],0.994
same,normalized growth,[10],0.992
same,normalized growth,[11],1.02
same,normalized growth,[12],0.994
same,normalized growth,[14],1.09
same,normalized growth,[15],0.998
same,normalized growth,[16],1.08
same,normalized growth,[17],1.05
same,normalized growth,[18],1.01
same,normalized growth,[19],0.994
same,normalized growth,[20],0.938
same,normalized growth,[21],1.01
same,normalized growth,[22],1.06
same,normalized growth,[23],0.997
same,normalized growth,[24],1.01
same,normalized growth,[25],1.04
same,normalized growth,[26],1.13
same,normalized growth,[27],1.02
same,normalized growth,[28],1.05
same,normalized growth,"S. cerevisiae strains, strain wild type, stronger effect = lower value",1.03
Clc1cc(Cl)cc(-n2cccc2)c1,normalized growth,[1],1.02
same,normalized growth,[2],0.995
same,normalized growth,[3],1.03
same,normalized growth,[4],1.01
same,normalized growth,[29],0.969
same,normalized growth,[5],1.04
same,normalized growth,[6],0.963
same,normalized growth,[7],1
same,normalized growth,[30],0.98
same,normalized growth,[8],0.975
same,normalized growth,[9],0.989
same,normalized growth,[10],1
same,normalized growth,[11],1.02
same,normalized growth,[12],0.981
same,normalized growth,[13],0.988
same,normalized growth,[14],1.04
same,normalized growth,[15],0.994
same,normalized growth,[16],0.949
same,normalized growth,[17],1.05
same,normalized growth,[18],0.991
same,normalized growth,[19],0.997
same,normalized growth,[20],1.01
same,normalized growth,[21],1.01
same,normalized growth,[22],0.951
same,normalized growth,[23],1
same,normalized growth,[24],0.98
same,normalized growth,[25],0.977
same,normalized growth,[26],0.981
same,normalized growth,[27],0.987
same,normalized growth,[28],0.917
